Shown is part of a subset that was picked to be rich in hits.
TTR transcr act: increases transthyretin transcription; 92,000 tested, 1.3% active; activation, % at 16.7 µM; SH-SY5Y TTR promoter Gaussia luciferase, luminescence; 100% = recombinant luciferase protein wells;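 active means activation above the mean of all tested compounds plus 3 SD, cut at about 9.5% in these data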;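 further: cells exposed to compounds for one day before reading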
HuH7 TTR inh: HuH7 TTR transcription inhibition, counter-screen. 1,100 tested, 4% active. inhibition, % at 16.7 µM. HuH7 TTR promoter-Gaussia luciferase reporter, luminescence. shares compounds with TTR transcr act;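 active means average inhibition above the solvent-only control wells' mean plus 3 SD, cut at about 15% in these data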;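 further: inhibitors lower well luminescence so higher value means more inhibition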
TTR act confirm: human TTR transcription activation, confirmation. 1,100 tested, under 10 active. AID 1117280. shares compounds with TTR transcr act. activation, % at 16.7 µM. SHSY5Y TTR promoter Gaussia luciferase, luminescence; 100% = purified Lucia enzyme wells, no cells;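 active means mean activation above a set limit taken from the earlier primary screen, cut at about 11% in these data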
Of the large screens only hits and unclear results are named; the others gave an inactive call (follow-up assays come after a bar, where shown).

CCC(C)(C)n1nnnc1C(c1ccc(C)cc1)N1CCN(C(=O)c2ccco2)CC1 (configuration not stated)	none
COC(=O)c1cnc(Nc2nc(C(N)Cc3ccccc3)cs2)nc1C(F)(F)F (configuration not stated)	none
O=C(CCCCCN1C(=O)[C@@H]2Cc3ccccc3CN2C1=O)Nc1ccccc1F	TTR transcr act 11.1 | HuH7 TTR inh inactive | TTR act confirm inactive
CC(C)(C)c1ccccc1NC(=O)NC1CCN(Cc2c(F)cccc2Cl)CC1	none
Cc1ccc(-c2nc3ncccn3c2NC(=O)c2ccccc2)cc1	none
COC(=O)CNC(=O)CN1C(=O)N(c2cccc(Cl)c2)C(N(O)C(=O)Nc2cccc(Cl)c2)C1(C)C (configuration not stated)	TTR transcr act 10.1 | HuH7 TTR inh inactive | TTR act confirm inactive
Cn1ccsc1=NC(=O)c1ccccc1OC(F)F	none
O=C(O)CN1C(=O)C2C3CCC(C3)C2C1=O (configuration not stated)	none
COC(=O)[C@]12C[C@H](CC(=O)NCC3CCCCC3)C(=O)N(Cc3ccco3)C1=C[C@H](C1CCCC1)O[C@@H]2C	none
Cn1c(SCC(=O)NCc2ccc(F)cc2)nc2c([nH]c3ccccc32)c1=O	none
CCOc1cc(C(=O)OC(C(=O)NC(=O)NC)c2ccccc2)ccc1OCC(=O)N1CCOCC1 (configuration not stated)	none
CCOc1ccccc1NC(=O)CCCCCN1C(=O)[C@@H]2Cc3ccccc3CN2C1=O	none
COC(=O)[C@]12C[C@H](CC(=O)NCc3ccccc3)C(=O)N(Cc3cccc4ccccc34)C1=C[C@H](C(C)C)O[C@@H]2C1CC1	none
COc1ccc(Oc2nc(-c3ccccc3)ncc2S(=O)(=O)c2ccccc2)cc1	none
O=C(CSc1n[nH]c(Cc2ccccc2)n1)Nc1ccccc1Br	none
CC(C)CN1CCNC(=O)C1CC(=O)NCCc1cnn(-c2ccccc2)c1 (configuration not stated)	TTR transcr act 13 | HuH7 TTR inh inactive | TTR act confirm inactive
COc1ccc(N2CCN(CCCNC(=O)Cn3c(=O)c4cccn4c4c(C)ccnc43)CC2)cc1	none
CCOC(=O)N1CCN(C(=O)C[C@H]2C[C@@]3(C(=O)OC)C(=C[C@H](C4CCCC4)O[C@@H]3C)N(CCC3=CCCCC3)C2=O)CC1	none
C=C(C)C(=O)Nc1cccc(C2=NOC3(C2)C[C@@H](C(N)=O)N(C(=O)C2(C)CC2)C3)c1 (some centres not stated)	none
CC(=O)C1=CCC(c2ccc(C)o2)N(S(=O)(=O)c2ccc(C)cc2)C1 (configuration not stated)	none
O=C(O)c1cccc(C(=O)c2cccc3ccccc23)c1	none
Cc1ccsc1C(=O)Nc1nnc(-c2ccco2)o1	TTR transcr act 16 | HuH7 TTR inh inactive | TTR act confirm inactive
Cc1cccc(C)c1NC(=O)CNC(=O)C(C)NC(C)c1ccccc1Br (configuration not stated)	none
N#CC1(Nc2ccc(Br)cc2)CCCC1	none
COC[C@H]1CCCN1c1cccc2c1S(=O)(=O)N1CC[C@@H](C1)O2	none
Cc1cc(C)c2c(N)c(C(=O)Nc3ncc(C)s3)sc2n1	none
Cc1ccc(NC(=O)COc2ccc(Br)cc2CO)cc1S(=O)(=O)N1CCOCC1	none
Cc1cc(C(=O)N2CCc3ccccc32)n(-c2ccccc2)n1	TTR transcr act 10 | HuH7 TTR inh 21 | TTR act confirm 11
CC(C)=CCN1CCN(Cc2cnc(-c3ccccc3)s2)CC1CCO (configuration not stated)	none
CN(C(=O)c1cccc(NC(=O)Cc2ccc(NC(=O)C3CCN(C(=O)C4CC4)CC3)cc2)c1)C1CCCC1	none
CCn1c(=O)c2sccc2n(Cc2cc(C(=O)OC)ccc2OC)c1=O	none
CC(=O)c1ccc(N2CCN(C(C)C(=O)Nc3ccc4c(c3)OCCO4)CC2)cc1 (configuration not stated)	none
Cc1ccc2ccc(C#N)cc2c1O	none
O=C(NC1CC[C@@]23CCCN2C(=O)CCC[C@H]3C1)c1ccccc1 (some centres not stated)	none
COC(=O)c1cccc(NC(=O)c2cccc([N+](=O)[O-])c2)c1	none
O=C1CCCCC1Nc1ccc([N+](=O)[O-])cc1 (configuration not stated)	TTR transcr act 12.4
N#Cc1ccc(Cn2ccc3ccc(-c4ccc5ccn(Cc6ccc(C#N)cc6)c5c4)cc32)cc1	none
CCn1c(=O)cc(SCC(=O)N2CCN(Cc3ccc4c(c3)OCO4)CC2)c2ccccc21	none
Cc1cc(C)cc(N2C(=O)C3CCCN3C2=S)c1 (configuration not stated)	none
[O-]/C(=C(\C(=S)Nc1ccc(SC(F)F)cc1)[n+]1ccccc1)c1cc(Cl)ccc1Cl	TTR transcr act 22.3 | HuH7 TTR inh 20.5 | TTR act confirm inactive
S=c1[nH]nc(COc2ccccc2)n1/N=C/C=C/c1ccco1	none
O=C(CCCCCCCCC(=O)N/N=C/c1ccco1)N/N=C/c1ccco1	none
O=C(c1cccc(C(F)(F)F)c1)N1CCC(=O)N(C(CO)Cc2ccccc2)CC1 (configuration not stated)	none
CCC(=O)Nc1ccc(NC(=O)CSc2nnc(-c3ccco3)n2C)cc1	none
Brc1cccc(-c2nc3ccc(Br)cn3c2Cc2ccccc2)c1	TTR transcr act 21.7 | HuH7 TTR inh inactive | TTR act confirm inactive
Cc1c(C(C)CCCO)oc(=O)c2c1Oc1c(C)c(C(C)C[C@H](C)O)oc(=O)c1C2 (some centres not stated)	none
Cc1ccc(-n2cc(C(=O)O)c(=O)cc2C)c(C)c1	none
CC(=O)c1sc(-c2ccc(F)cc2)cc1NS(=O)(=O)c1ccc(C)cc1	TTR transcr act 17 | HuH7 TTR inh inactive | TTR act confirm inactive
O=C1CN(C(=O)NCC(=O)N[C@@H](C(=O)O)c2ccccc2)c2ccccc2N1	none
O=S1(=O)N[C@H](c2ccccc2)COc2cc(Br)ccc21	none
CC(C)N1C(=O)CCC1C(=O)NCc1ccco1 (configuration not stated)	none
COc1ccc(C(c2nnnn2Cc2ccccc2)N2CCN(C(=O)c3ccco3)CC2)cc1 (configuration not stated)	none
COc1ccc(CN(CC2CCCO2)C(=O)c2cc3sccc3n2C)c(OC)c1 (configuration not stated)	none
Cc1cccc(Oc2ccc(C(=O)NC3CCSC3=O)cn2)c1C (configuration not stated)	TTR transcr act 13.6 | HuH7 TTR inh inactive | TTR act confirm inactive
O=S1(=O)c2c(cccc2N2CCC[C@H]2CO)O[C@H]2CCN1C2	none
N/C(=N\OC(=O)c1ccccc1)c1cccnc1	TTR transcr act 10 | HuH7 TTR inh inactive | TTR act confirm inactive
Cc1ccc(CN2CCCCC(NC(=O)c3ccc(COc4ccccc4)cc3)C2=O)cc1 (configuration not stated)	none
CCCC(=O)OCC(=O)Nc1ccccc1Sc1ccccc1	TTR transcr act 11.5 | HuH7 TTR inh inactive | TTR act confirm inactive
COc1ccc(/C=N/N2CCN(C)CC2)c(OC)c1OC	none
COc1ccc(C(=O)NC2CCCc3c2cnn3-c2cc(F)cc(F)c2)c(OC)c1OC (configuration not stated)	TTR transcr act 13 | HuH7 TTR inh 29 | TTR act confirm inactive
O=C(O)c1ccc2c(c1)S(=O)(=O)c1cc(N3CCN(c4ncccn4)CC3)ccc1C2=O	none
O=C(CN1C(=O)c2ccccc2S1(=O)=O)NCc1ccccc1	none
Cc1cc(C)c2c(N)c(C(=O)c3ccccc3Cl)sc2n1	none
COc1ccc(C(=O)NCCS(=O)(=O)NCc2ccc(F)cc2)cc1	none
COc1cc(CNCC(O)c2ccccc2)ccc1OCc1ccc(Cl)nc1 (configuration not stated)	TTR transcr act 11 | HuH7 TTR inh inactive | TTR act confirm inactive
Cc1ccc(S(=O)(=O)N/N=C/c2cccc(OC3CSC3)c2)cc1	none
O=C(Nc1ccc(C(O)(C(F)(F)F)C(F)(F)F)cc1)c1c(F)cccc1F	none
